Laboratory results as given in PubChem BioAssay.
Several values for one entry are separate records, joined by “and”; a condition that tells them apart may be missing. Identical values can stand only once. Records with an inconclusive call do not appear. Activity calls are given as the source filed them. Unless noted, the limit is not given here; nearly all actives have AC50 up to about 26 µM.

Columns and labels:
[1] = growth inhibition of DIPG glioma cells, dose response, cell-based, SU-DIPG-XVII, MIPE5.0, CellTiter-Glo, qHTS (AID 1347060); conditions: SU-DIPG-XVII viability, CellTiter-Glo ATP luminescence;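 as to AC50: cells exposed to compound for 48 hours before viability readout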
[2] = growth inhibition of DIPG glioma cells, dose response, cell-based, SU-DIPG-XIII, MIPE4.0, CellTiter-Glo, qHTS (AID 1347061; cut-off not given, nearly all actives have AC50 up to about 37 µM;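 also: cells exposed to compound for 48 hours before readout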); conditions: SU-DIPG-XIII viability, CellTiter-Glo ATP luminescence
[3] = growth inhibition of DIPG glioma cells, dose response, cell-based, JHH-DIPG-1, MIPE4.0, CellTiter-Glo, qHTS (AID 1347062; cut-off not given, nearly all actives have AC50 up to about 27 µM;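 as to AC50: cells exposed to compound for two days before readout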); conditions: JHH-DIPG-1 viability, CellTiter-Glo ATP luminescence
[4] = growth inhibition of DIPG glioma cells, dose response, cell-based, SU-DIPG-IV, MIPE4.0, CellTiter-Glo, qHTS (AID 1347063; cut-off not given, nearly all actives have AC50 up to about 30 µM;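 also: compound exposure lasted 48 hours before the viability readout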); conditions: SU-DIPG-IV viability, CellTiter-Glo ATP luminescence
[5] = growth inhibition of DIPG glioma cells, dose response, cell-based, SU-DIPG-XIII, MIPE5.0, CellTiter-Glo, qHTS (AID 1347064; cut-off not given, nearly all actives have AC50 up to about 23 µM;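 as to AC50: cells exposed to compound for 48 hours before the viability read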); conditions: SU-DIPG-XIII viability, CellTiter-Glo ATP luminescence
[6] = viability loss in pontine glioma line – cell-based, SU-DIPG-XXV, MIPE5.0, CellTiter-Glo, qHTS, dose response (AID 1347065); conditions: CellTiter-Glo ATP luminescence;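 also: cells exposed to compound for 48 hours before ATP readout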
[7] = SU-DIPG-VI glioma cell viability, MIPE4.0 library, CellTiter-Glo luminescence, qHTS (AID 1347066; cut-off not given, nearly all actives have AC50 up to about 30 µM;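 also: cells exposed to compound for 48 hours before readout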); conditions: CellTiter-Glo ATP luminescence
[8] = JHH-DIPG-1 glioma cell viability, MIPE5.0 library, CellTiter-Glo luminescence, qHTS (AID 1347067); conditions: JHH-DIPG-1 glioma viability, CellTiter-Glo ATP luminescence;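 also: cells exposed to compound for 48 hours before readout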
[9] = SU-DIPG-XXV glioma cell viability, MIPE5.0 library, qHTS (AID 1347068; cut-off not given, nearly all actives have IC50 up to about 30 µM;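 as to IC50: cells exposed to compound for 48 hours before viability readout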)
[10] = sensitizers of A549 cells to miR-34 induction, primary screen, imaging, A549 dox-inducible miR-34, nuclei and caspase counts (AID 1347080;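 active = compounds whose cell count with miR-34 switched on is under 0.7 times the count with it off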); conditions: A549 miR-34 inducible, Hoechst nuclei count, 48 h
[11] = survival rescue of mitochondrial mutant cells in low glucose, primary screen, MELAS cybrids, Rieske KO mouse fibroblasts, CellTiter-Glo (AID 1508586;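 active = mean z-score across replicates of 1.96 or higher in either the MELAS or the Rieske mutant cell line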;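 also: z relative to plate mean and SD of compound and empty wells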)
[12] = modifiers of HSF1 nuclear foci, imaging, Selleck Cancer Library (AID 1347162; in the data active = plate-normalised HSF1 focus index below about 0.46); conditions: human cells, at 10 µM; SSMD: measured here: HSF1 foci SSMD mean; cell count: measured here: cell number; plate-normalised HSF1 focus index: stronger effect = lower value
[13] = stronger effect = lower value, cell number ratio, induced over uninduced
[14] = measured here: relative caspase fold change +Dox/-Dox
[15] = measured here: total cells with miR-34 induction, stronger effect = lower value
[16] = measured here: total cells without miR-34 induction
[17] = MELAS cybrid survival, CellTiter-Glo 48 h, stronger effect = higher value
[18] = Rieske KO mouse fibroblast survival, CellTiter-Glo 72 h

CC[C@H](CC[C@@H](C)[C@H]1CC[C@H]2[C@@H]3CC=C4C[C@@H](O)CC[C@]4(C)[C@H]3CC[C@]12C)C(C)C
0.534: fold change [10, 14]
8770: cell count [10, 15]
9330: cell count [10, 16]
inactive: outcome [1] | outcome [2] | outcome [3] | outcome [4] | outcome [5] | outcome [6] | outcome [7] | outcome [8] | outcome [9] | fold change [10, 13] 0.94

C=CC(=O)Nc1cccc(Oc2nc(Nc3ccc(N4CCN(C)CC4)cc3)ncc2Cl)c1
0.779: fold change [10, 14]
1580: cell count [10, 15]
inactive: fold change [10, 13] 0.981 | z-score [11, 17] 1.07
1610: cell count [10, 16]
0.326: z-score [11, 18]
active: AC50 [1] 0.468 µM | AC50 [2] 13.2 µM | AC50 [3] 1.66 µM | AC50 [4] 2.09 µM | AC50 [5] 1.32 µM | AC50 [6] 0.372 µM | AC50 [7] 18.7 µM | AC50 [8] 1.18 µM | IC50 [9] 0.525 µM

Clc1ccc(C(c2ccc(Cl)cc2)n2cc[n+](CC(OCc3ccc(Cl)cc3Cl)c3ccc(Cl)cc3Cl)c2)cc1 (centres undefined)
active: AC50 [1] 2.95 µM | AC50 [2] 23.5 µM | AC50 [3] 16.6 µM | AC50 [4] 9.35 µM | AC50 [5] 2.63 µM | AC50 [6] 2.35 µM | AC50 [7] 13.2 µM | AC50 [8] 2.63 µM | IC50 [9] 3.72 µM

Cc1ccc(O)c(C(CCN(C(C)C)C(C)C)c2ccccc2)c1 (centres undefined)
8130 and 7320 and 11700: cell count [10, 15]
8600 and 7630 and 13400: cell count [10, 16]
inactive: outcome [1] | outcome [2] | outcome [3] | outcome [4] | outcome [5] | outcome [6] | outcome [7] | outcome [8] | outcome [9] | fold change [10, 13] 0.945 and 0.96 and 0.87 | z-score [11, 17] -0.247
1.69 and 0.719 and 5.48: fold change [10, 14]
-0.0904: z-score [11, 18]

CC(C)c1ccc(Cn2ccc3c4c(N)nc(NC5CC5)nc4ccc32)cc1
-7.04: SSMD [12]
inactive: plate-normalised HSF1 focus index [12] 0.581
active: AC50 [1] 2.63 µM | AC50 [2] 20.9 µM | AC50 [3] 4.69 µM | AC50 [4] 4.18 µM | AC50 [5] 6.61 µM | AC50 [6] 2.63 µM | AC50 [7] 18.7 µM | AC50 [8] 5.25 µM | IC50 [9] 3.72 µM
3190: cell count [12]
